Laboratory results as given in PubChem BioAssay (NCI).
This is part of a sample that, as a whole, favours compounds with a hit. Of some 83,000 tested, about 20% had one in any assay.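 Single-concentration screen, 48 h exposure, 96-well plates. Endpoint: percent growth. Below 10 = active.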 Calls of active or inactive are those of the source.

Experiments:
Assay in all cases: NCI-60 one-dose screen, 48 h (100 = growth as untreated, 0 = no growth, -100 = all killed)
HT29 colon = details: 10 µM unless noted
SNB-75 CNS = details: 10 µM unless noted
SNB-19 CNS = details: 10 µM unless noted
U251 CNS = details: 10 µM unless noted
PC-3 prostate = details: 10 µM unless noted
SK-MEL-5 melanoma = details: 10 µM unless noted
UACC-62 melanoma = details: 10 µM unless noted
LOX IMVI melanoma = details: 10 µM unless noted
SK-MEL-28 melanoma = details: 10 µM
SK-MEL-2 melanoma = details: 10 µM unless noted
SN12C renal = details: 10 µM unless noted
UO-31 renal = details: 10 µM unless noted
TK-10 renal = details: 10 µM unless noted
ACHN renal = details: 10 µM unless noted
CAKI-1 renal = details: 10 µM unless noted
A498 renal = details: 10 µM unless noted
CCRF-CEM leukemia = details: 10 µM unless noted
MOLT-4 leukemia = details: 10 µM unless noted
SR leukemia = details: 10 µM unless noted
EKVX NSCLC = details: 10 µM unless noted

Measured: growth

COc1ccc(Cn2c(Br)c3c(c2Br)-c2nc(N)sc2CC3)cc1
inactive: HT29 colon 16.8% | SNB-75 CNS 38.2% | SNB-19 CNS 66.9% | U251 CNS 36.5% | PC-3 prostate 56.6% | SK-MEL-5 melanoma 15.1% | UACC-62 melanoma 27.5% | LOX IMVI melanoma 35.7% | SK-MEL-28 melanoma 46.1% | SK-MEL-2 melanoma 22% | SN12C renal 41.2% | UO-31 renal 52.4% | TK-10 renal 71.1% | ACHN renal 55.2% | CAKI-1 renal 39% | A498 renal 11.6%
active: CCRF-CEM leukemia 4.26% | MOLT-4 leukemia 4.01% | SR leukemia 4.13%

Nc1ccc(-c2nc3cc(Oc4ccc(Oc5ccc6[nH]c(-c7ccc(N)cc7)nc6c5)cc4)ccc3[nH]2)cc1
inactive: HT29 colon 70.2% | SNB-75 CNS 115% | SNB-19 CNS 110% | U251 CNS 96.6% | PC-3 prostate 115% | SK-MEL-5 melanoma 87.5% | UACC-62 melanoma 58.8% | LOX IMVI melanoma 99.2% | SK-MEL-28 melanoma 101% | SK-MEL-2 melanoma 82.1% | SN12C renal 90.4% | UO-31 renal 97.7% | TK-10 renal 112% | ACHN renal 101% | CAKI-1 renal 120% | A498 renal 91.5% | CCRF-CEM leukemia 100% | MOLT-4 leukemia 96.8% | SR leukemia 91.9%

O=C(O)CCC(=O)c1ccc(C2CCCCCC2)cc1
inactive: HT29 colon 91.6% | SNB-75 CNS 96.5% | SNB-19 CNS 93.2% | U251 CNS 96% | PC-3 prostate 99.2% | SK-MEL-5 melanoma 105% | UACC-62 melanoma 106% | LOX IMVI melanoma 99% | SK-MEL-28 melanoma 113% | SK-MEL-2 melanoma 105% | SN12C renal 99.5% | UO-31 renal 80.4% | TK-10 renal 99.1% | ACHN renal 97.1% | CAKI-1 renal 97.4% | A498 renal 89.2% | CCRF-CEM leukemia 101% | MOLT-4 leukemia 87.3% | SR leukemia 93.8%

O=c1c(-c2nc3ccccc3[nH]2)cc2ccccc2n1Cc1cn(Cc2ccccc2Cl)nn1
inactive: SNB-19 CNS 54.8% | U251 CNS 37.9% | PC-3 prostate 36.6% | UACC-62 melanoma 22.1% | LOX IMVI melanoma 12.8% | SK-MEL-2 melanoma 94.1% | EKVX NSCLC 74.8% | SN12C renal 12% | TK-10 renal 31% | CAKI-1 renal 77.4% | A498 renal 67% | CCRF-CEM leukemia 65.2% | MOLT-4 leukemia 32.5% | SR leukemia 11.5%
active: HT29 colon 0.454% | SNB-75 CNS -41.2% | SK-MEL-5 melanoma 0.0348% | SK-MEL-28 melanoma 1.94% | UO-31 renal -65.7%

CC1(C)CC2(C)OC2C2(C1)N=NC(=Nc1ccccc1)O2 (centres undefined)
inactive: HT29 colon 25.1% | SNB-75 CNS 84.8% | SNB-19 CNS 86% | U251 CNS 84.4% | PC-3 prostate 62.5% | SK-MEL-5 melanoma 61.5% | UACC-62 melanoma 73.1% | SK-MEL-28 melanoma 70.3% | SK-MEL-2 melanoma 76.6% | SN12C renal 61.9% | UO-31 renal 20.8% | TK-10 renal 13.6% | ACHN renal 21.2% | CAKI-1 renal 57.4% | A498 renal 125% | CCRF-CEM leukemia 10.7% | MOLT-4 leukemia 19.9% | SR leukemia 11.3%
active: LOX IMVI melanoma -51.9%

O=C(N/N=C/c1ccccc1O)C(=O)Nc1ccc(F)cc1
inactive: HT29 colon 40.9% | SNB-75 CNS 85.5% | SNB-19 CNS 53.9% | U251 CNS 33.5% | PC-3 prostate 54.7% | SK-MEL-5 melanoma 55.5% | UACC-62 melanoma 35.1% | LOX IMVI melanoma 27.2% | SK-MEL-28 melanoma 59.4% | SK-MEL-2 melanoma 71.6% | SN12C renal 44.5% | UO-31 renal 19.3% | TK-10 renal 53.8% | ACHN renal 30.4% | CAKI-1 renal 22.7% | A498 renal 92.4% | CCRF-CEM leukemia 23% | MOLT-4 leukemia 21.3% | SR leukemia 23.3%

CCCCOCc1cc(CN2CCN(C)CC2)c(O)c2ncccc12
inactive: HT29 colon 96% | SNB-75 CNS 68.2% | SNB-19 CNS 48.6% | U251 CNS 27.8% | PC-3 prostate 34.3% | SK-MEL-5 melanoma 50.6% | UACC-62 melanoma 53% | LOX IMVI melanoma 35.9% | SK-MEL-28 melanoma 74.7% | SK-MEL-2 melanoma 97.7% | EKVX NSCLC 38.4% | SN12C renal 62% | UO-31 renal 21.3% | ACHN renal 27.9% | CAKI-1 renal 19.5% | A498 renal 70.1% | CCRF-CEM leukemia 31.8% | MOLT-4 leukemia 60.6% | SR leukemia 35.9%

O=C(Nc1ccc(N2CCNCC2)cc1)c1[nH]ncc1Nc1cc(Oc2ccccc2)ncn1
active: HT29 colon -59.7% | PC-3 prostate -60.3% | UACC-62 melanoma -5.09% | LOX IMVI melanoma -81% | SN12C renal 2.47% | UO-31 renal -13.1% | CCRF-CEM leukemia -27.5% | MOLT-4 leukemia -16% | SR leukemia 1.43%
inactive: SNB-75 CNS 49.1% | SNB-19 CNS 45.9% | U251 CNS 24.4% | SK-MEL-5 melanoma 22.8% | SK-MEL-28 melanoma 46.9% | SK-MEL-2 melanoma 72.3% | EKVX NSCLC 32.5% | TK-10 renal 49.5% | CAKI-1 renal 18.4% | A498 renal 40.6%

Cc1ccc(F)cc1NC(=O)c1cc(Cl)ccc1Nc1ccccc1
inactive: HT29 colon 17.8% | SNB-75 CNS 53.6% | SNB-19 CNS 59.4% | U251 CNS 42.5% | PC-3 prostate 23.2% | SK-MEL-5 melanoma 70.9% | UACC-62 melanoma 65.4% | LOX IMVI melanoma 49.4% | SK-MEL-28 melanoma 89.6% | SK-MEL-2 melanoma 54.9% | SN12C renal 32.1% | UO-31 renal 23.7% | TK-10 renal 63% | ACHN renal 42.3% | CAKI-1 renal 48.2% | A498 renal 89.1% | CCRF-CEM leukemia 45.8% | MOLT-4 leukemia 29% | SR leukemia 44.2%

O=C(O)CCCN1C(=O)C2C3CCC(C3)C2C1=O (centres undefined)
inactive: HT29 colon 100% | SNB-75 CNS 95.8% | SNB-19 CNS 104% | U251 CNS 104% | PC-3 prostate 106% | SK-MEL-5 melanoma 101% | UACC-62 melanoma 97% | LOX IMVI melanoma 103% | SK-MEL-28 melanoma 113% | SK-MEL-2 melanoma 101% | SN12C renal 103% | UO-31 renal 90.5% | TK-10 renal 98.2% | ACHN renal 109% | CAKI-1 renal 97.2% | A498 renal 105% | CCRF-CEM leukemia 108% | MOLT-4 leukemia 104% | SR leukemia 112%

O=C(NC1CCCCC1)C(c1cccs1)N(CCc1ccccc1)C(=O)c1ccco1 (centres undefined)
inactive: HT29 colon 69.6% | SNB-75 CNS 91.2% | SNB-19 CNS 96.4% | U251 CNS 96.9% | PC-3 prostate 92.9% | SK-MEL-5 melanoma 97.5% | UACC-62 melanoma 90.3% | LOX IMVI melanoma 94.7% | SK-MEL-28 melanoma 105% | SK-MEL-2 melanoma 84% | SN12C renal 92.2% | UO-31 renal 100% | TK-10 renal 94.5% | ACHN renal 94.6% | CAKI-1 renal 83% | A498 renal 93% | CCRF-CEM leukemia 93.8% | MOLT-4 leukemia 84.9% | SR leukemia 85.8%

Nc1nc2c(ncn2[C@@H]2O[C@H](CS)[C@@H](O)[C@H]2O)c(=O)[nH]1
inactive: HT29 colon 99.9% | SNB-75 CNS 92.6% | SNB-19 CNS 95.3% | U251 CNS 99.3% | PC-3 prostate 101% | SK-MEL-5 melanoma 97% | UACC-62 melanoma 93.6% | LOX IMVI melanoma 96.9% | SK-MEL-28 melanoma 98.6% | SK-MEL-2 melanoma 120% | EKVX NSCLC 95.8% | SN12C renal 97.2% | UO-31 renal 93% | TK-10 renal 96.3% | CAKI-1 renal 94.5% | A498 renal 99.9% | CCRF-CEM leukemia 100% | MOLT-4 leukemia 99% | SR leukemia 101%

c1ccc(-c2ccc(-c3nc4ccccc4[nH]3)cc2)cc1
inactive: HT29 colon 52.9% | SNB-75 CNS 55.4% | SNB-19 CNS 106% | U251 CNS 90.6% | PC-3 prostate 76.8% | SK-MEL-5 melanoma 100% | UACC-62 melanoma 103% | LOX IMVI melanoma 84.1% | SK-MEL-28 melanoma 93.2% | SK-MEL-2 melanoma 101% | SN12C renal 92.9% | UO-31 renal 67.4% | TK-10 renal 84.7% | ACHN renal 90.7% | CAKI-1 renal 93.6% | A498 renal 88.6% | CCRF-CEM leukemia 38.4% | MOLT-4 leukemia 56.9% | SR leukemia 58.8%

CN(C)CCCNCc1ccc(-c2ccc(F)c(Cl)c2)o1
inactive: SNB-75 CNS 40.5% | SNB-19 CNS 73.6% | PC-3 prostate 38.7% | UACC-62 melanoma 20.1% | SN12C renal 60.2% | UO-31 renal 16.7% | TK-10 renal 42.8% | ACHN renal 30.1% | CAKI-1 renal 37.5% | A498 renal 78.2%
active: HT29 colon -30.6% | U251 CNS -29.8% | SK-MEL-5 melanoma 6.38% | LOX IMVI melanoma -90.1% | SK-MEL-28 melanoma -86.9% | SK-MEL-2 melanoma -14.8% | CCRF-CEM leukemia 1.99% | MOLT-4 leukemia -4.5% | SR leukemia -22.9%

CCOC(=O)C1=CN(C)C=C(C(=O)OCC)C1c1cc(Br)c(OCC)c(OC)c1
active: HT29 colon 7.46% | UACC-62 melanoma -48% | SR leukemia -0.61%
inactive: SNB-75 CNS 43.5% | SNB-19 CNS 64.8% | U251 CNS 34.8% | PC-3 prostate 45.2% | SK-MEL-5 melanoma 36.1% | LOX IMVI melanoma 18.3% | SK-MEL-28 melanoma 18.8% | SK-MEL-2 melanoma 72.3% | SN12C renal 56.5% | UO-31 renal 16.3% | TK-10 renal 43% | ACHN renal 54.6% | CAKI-1 renal 52.5% | A498 renal 59.1% | CCRF-CEM leukemia 32.9% | MOLT-4 leukemia 27.5%

NCCOc1ncccc1/C=C1\c2ccccc2-c2ccc([N+](=O)[O-])cc21
active: HT29 colon -6.91% | SNB-75 CNS -81.1% | SNB-19 CNS -6.38% | U251 CNS -75% | PC-3 prostate 3.4% | SK-MEL-5 melanoma -97.5% | UACC-62 melanoma -81.5% | LOX IMVI melanoma -91.1% | SK-MEL-28 melanoma -22% | SK-MEL-2 melanoma -21.2% | EKVX NSCLC -19% | SN12C renal -62% | UO-31 renal -99.2% | TK-10 renal -74.9% | CAKI-1 renal -39.3% | A498 renal -89% | CCRF-CEM leukemia 8.64% | MOLT-4 leukemia -3.92% | SR leukemia 1.14%
